Results taken from PubChem BioAssay.
Values without a mark were called inactive. Activity calls are given as the source filed them.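 How the source made its calls: active means thallium flux through the channel raised or lowered by more than 3 SD from vehicle-only wells, actives on both sides; inactive means the rest.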

How the values were obtained:
Experiment in all cases: modulators of BK channel variants, profiling panel, selectivity assay, cell-based, U2OS BacMam, thallium flux, beta subunits (AID 1259406);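 further: initial slope of Thallos dye fluorescence rise after thallium is added; log ratio against the mean of 0.3% DMSO vehicle wells on the same plate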
F380Y = settings: at 30 µM
F380Y/beta1 = settings: at 30 µM
F380Y/beta2Delta = settings: at 30 µM
F380Y/beta4 = settings: at 30 µM
[1] = molecular target: Calcium-activated potassium channel subunit alpha-1 (Homo sapiens) + Leucine-rich repeat-containing protein 26 (Homo sapiens) (UniProt Q12791+Q2I0M4); settings: F380Y/Slo1WT/gamma1, at 30 µM
R275C = settings: at 30 µM
R275C/beta1 = settings: at 30 µM
R275C/beta2Delta = settings: at 30 µM
R275C/beta4 = settings: at 30 µM
R275C/Slo1WT/beta2 = settings: at 30 µM

Chain of Calcium-activated potassium channel subunit alpha-1 (Homo sapiens) + Leucine-rich repeat-containing protein 26 (Homo sapiens) (Q2I0M4 whole entry, looked up, one chain of several): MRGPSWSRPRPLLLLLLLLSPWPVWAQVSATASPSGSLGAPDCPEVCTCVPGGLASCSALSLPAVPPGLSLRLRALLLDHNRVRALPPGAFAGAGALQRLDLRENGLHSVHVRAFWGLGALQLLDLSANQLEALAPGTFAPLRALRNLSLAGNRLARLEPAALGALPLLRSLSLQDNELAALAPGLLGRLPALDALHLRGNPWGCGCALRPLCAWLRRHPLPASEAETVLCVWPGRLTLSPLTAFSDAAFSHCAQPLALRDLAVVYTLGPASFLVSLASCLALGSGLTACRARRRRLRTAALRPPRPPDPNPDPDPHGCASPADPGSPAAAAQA

| Structure (SMILES) | log fold change Tl+ flux (F380Y) | log fold change Tl+ flux (F380Y/beta1) | log fold change Tl+ flux (F380Y/beta2Delta) | log fold change Tl+ flux (F380Y/beta4) | log fold change Tl+ flux [1] | log fold change Tl+ flux (R275C) | log fold change Tl+ flux (R275C/beta1) | log fold change Tl+ flux (R275C/beta2Delta) | log fold change Tl+ flux (R275C/beta4) | log fold change Tl+ flux (R275C/Slo1WT/beta2) |
| --- | --- | --- | --- | --- | --- | --- | --- | --- | --- | --- |
| Clc1ccc(-n2nnnc2-c2cccnc2)c(Cl)c1 | 0.0135 | -0.0393 | -0.0638 | 0.0275 | 0.00547 | 0.00315 | 0.0215 | -0.00811 | 0.00931 | 0.0349 |
| O=C1CSCC(=O)N1c1csc(C(F)(F)F)c1-c1ccccc1 | -0.0223 | 0.0869 (active) | -0.00325 | 0.0035 | 0.0169 | 0.0132 | 0.122 (active) | 0.0241 | 0.11 (active) | -0.00785 |
| CC(C)C1COC(c2cccc(C3=NC(C(C)C)CO3)n2)=N1 (stereo not given) | -0.0154 | 0.0433 | 0.00332 | 0.0308 | 0.0138 | -0.00894 | 0.00883 | -0.00732 | -0.00827 | 0.043 |
| COC(=O)c1ccc(S(=O)(=O)NNc2ncnc3cc(C(C)(C)C)sc23)n1C | 0.00239 | 0.00797 | 0.0347 | 0.0667 | 0.00885 | 0.0131 | -0.027 | 0.00378 | -0.0156 | 0.0399 |
| CC(=O)CSc1nc(SCC(C)=O)c2cnc(N3CCCC3)nc2n1 | -0.0105 | -0.0297 | -0.00118 | -0.00484 | 0.0577 | -0.0104 | -0.000725 | -0.0224 | -0.00829 | 0.0731 |
| NC(CS(=O)(=O)Cc1ccco1)=NO | 0.0416 | 0.0173 | 0.00572 | 0.019 | -0.0714 | -0.017 | -0.00211 | -0.0186 | -0.0304 | -0.0219 |
| CCN1CCC(O)(C#Cc2ccccc2)CC1 | -0.00462 | 0.0157 | -0.0113 | -0.0547 | 0.00398 | -0.00643 | 0.0179 | 0.0235 | -0.01 | 0.0236 |
| Cc1cc(C(=O)ON=C(N)c2ccc([N+](=O)[O-])o2)no1 | 0.0152 | 0.0208 | 0.0122 | 0.0216 | 0.00414 | -0.00373 | 0.00585 | -0.00874 | 0.0176 | -0.0342 |
| Cc1ccc(C(=O)Cn2cc([N+](=O)[O-])nc2C)cc1 | -0.00237 | -0.0164 | 0.0463 | -0.00425 | -0.043 | 0.00593 | 0.0164 | -0.0174 | 0.0383 | 0.0674 |
| COc1cccc(CC(=O)NC2CCN(c3nccc(C(F)(F)F)n3)CC2)c1 | -0.0079 | -0.0102 | 0.00797 | -0.0197 | -0.0334 | -0.0558 | -0.0259 | -0.00912 | 0.0415 | 0.0233 |
| CSC(NCc1cccnc1)=C(C#N)S(=O)(=O)c1ccc(Cl)cc1 | 0.0268 | 0.0532 | 0.0758 | 0.000772 | 0.0179 | 0.0549 | 0.0793 | 0.0872 (active) | 0.0736 | 0.0289 |
| FC(F)(F)c1cc(-c2noc(-c3ccc4c(c3)CCO4)n2)cc(C(F)(F)F)c1 | 0.118 (active) | 0.292 (active) | 0.24 (active) | 0.269 (active) | 0.0774 | 0.0291 | 0.191 (active) | 0.182 (active) | 0.0808 (active) | -0.0138 |
| S=c1sc2c(s1)SCC1(CS2)OCCO1 | -0.0425 | 0.0267 | -0.0279 | 0.0791 | 0.000395 | -0.0211 | -0.0642 | -0.0207 | -0.0357 | -0.00583 |
| ONC=Nc1nonc1-c1cccnc1 | 0.00986 | -0.0105 | -0.0403 | 0.000104 | -0.0369 | -0.0128 | 0.016 | -0.0342 | -0.00156 | 0.00719 |
| O=C(C(=NN=Cc1ccc2c(c1)OCO2)c1ccccc1)c1ccccc1 | -0.0112 | -0.00905 | -0.0268 | -0.0584 | -0.0678 | -0.163 (active) | -0.3 (active) | 0.000499 | -0.138 (active) | -0.0825 |
| COC(=O)C1=C(C)NC(C)=C(C(=O)OC)C1c1ccccc1 | -0.0145 | 0.00442 | -0.0123 | 0.0301 | 0.0229 | 0.00578 | 0.033 | -0.018 | 0.0507 | 0.0172 |
| COc1ccc(CCNC(=O)c2ccccc2NC(=O)c2ccccc2C)cc1OC | -0.0118 | -0.0452 | -0.0544 | -0.615 (active) | -0.381 (active) | -1.01 (active) | -0.839 (active) | -0.31 (active) | -0.582 (active) | -0.267 (active) |
| N=C(N)Cc1c(Cl)cccc1Cl | 0.017 | 0.00557 | -0.000365 | -0.0202 | -0.0432 | 0.0228 | 0.0441 | 0.028 | 0.0274 | 0.00537 |
| CCOC(=O)CSc1nnc(OCC)n1-c1ccccc1 | -0.0276 | -0.00436 | 0.0123 | -0.00338 | 0.0529 | -0.0234 | 0.0181 | -0.0101 | -0.0109 | 0.0084 |
| O=C1CCC(=O)N1c1ccc(S(=O)(=O)NCCCN2CCN(Cc3ccccc3)CC2)cc1 | 0.0288 | 0.0192 | -0.00712 | -0.0181 | 0.0299 | -0.0386 | 0.0158 | -0.00414 | -0.00195 | -0.018 |
| COc1ccc2c(OC(C)=O)coc2c1 | 0.00358 | -0.0482 | -0.00847 | -0.0157 | -0.0163 | 0.00531 | -0.00826 | 0.012 | 0.0182 | -0.00513 |
| Fc1ccc(CCc2ccc(F)cc2)cc1 | -9.9e-05 | -0.0289 | 0.0449 | 0.0131 | 0.0118 | 0.0179 | 0.0162 | 0.0454 | 0.0168 | -0.0303 |
| Cn1c(C(=O)O)ccc1S(=O)(=O)N(Cc1ccccc1)Cc1ccccc1 | 0.0347 | 0.205 (active) | 0.0498 | 0.139 (active) | 0.000486 | 0.00591 | 0.0906 | 0.0893 (active) | 0.11 (active) | 0.0146 |
| Cc1nc(-c2ccccc2)sc1C(=O)NC(=O)c1ccccc1O | 0.0264 | 0.0766 | 0.0338 | 0.00645 | 0.146 (active) | 0.0501 | 0.0519 | 0.07 | 0.078 | 0.011 |
| O=S(=O)(Oc1ccc(F)cc1F)c1cccc(S(=O)(=O)Oc2ccc(F)cc2F)c1 | -0.193 (active) | -0.0152 | 0.00173 | -0.485 (active) | -0.264 (active) | -0.229 (active) | -0.209 (active) | -0.0138 | -0.144 (active) | -0.0996 |
| CCc1[nH]c(=S)[nH]c(=O)c1C#N | -0.0598 | 0.0419 | 0.0255 | 0.0765 | 0.0111 | 0.0263 | -0.0177 | 0.00491 | 0.0228 | 0.0561 |
